# Experimental data published in PMC8384837, “Expanding the binding specificity for RNA recognition by a PUF domain”.
# Where a chain is given by its changes, count along the chain named.
# How the values were obtained:
# Test in all cases: yeast three-hybrid, YBZ-1, SC-Leu-His + 0.5 mM 3-AT, 4 days
# Details in all cases: tags: N-Gal4 AD-HA kept; label: inside an RPR1-promoter hybrid RNA with tandem MS2 sites; ssRNA
# PUM1 PUF domain R1-QVR = PUM1 PUF domain R1-QVR (Homo sapiens, UniProt Q14671 828-1176, S863Q;R864V;Q867R)
# Procedure, shortened: (§1)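 The interaction score is the log change in how often each variant appears, from input to selection. Frequencies came from PCR-amplified, Illumina-sequenced repeat regions of Pumilio-1 PUF domain libraries grown in strain YBZ-1 (LexA–MS2 coat fusion, HIS3 reporter) alongside matching RNA elements. Input plates were SC-Leu and selection plates were SC-Leu-His + 0.5 mM 3-AT, each for four days, and the log2 calculation used a pseudocount of 1 where a variant was absent.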
# PUM1 PUF domain R1-NKR = PUM1 PUF domain R1-NKR (Homo sapiens, UniProt Q14671 828-1176, S863N;R864K;Q867R)
# Procedure, shortened: as §1
# PUM1 PUF domain R1-YSR = PUM1 PUF domain R1-YSR (Homo sapiens, UniProt Q14671 828-1176, S863Y;R864S;Q867R)
# Procedure, shortened: as §1
# PUM1 PUF domain R3-FCS = PUM1 PUF domain R3-FCS (Homo sapiens, UniProt Q14671 828-1176, C935F;R936C;Q939S)
# Procedure, shortened: as §1
# PUM1 PUF domain R3-IWS = PUM1 PUF domain R3-IWS (Homo sapiens, UniProt Q14671 828-1176, C935I;R936W;Q939S)
# Procedure, shortened: as §1
# PUM1 PUF domain R5-RND = PUM1 PUF domain R5-RND (Homo sapiens, UniProt Q14671 828-1176, C1007R;R1008N;Q1011D)
# Procedure, shortened: as §1
# PUM1 PUF domain R3-SRL = PUM1 PUF domain R3-SRL (Homo sapiens, UniProt Q14671 828-1176, C935S;Q939L)
# Procedure, shortened: as §1
# PUM1 PUF domain R6-VYL = target: T1, PUM1 PUF domain R6-VYL (Homo sapiens, UniProt Q14671 828-1176, N1043V;Q1047L)
# T1 sequence: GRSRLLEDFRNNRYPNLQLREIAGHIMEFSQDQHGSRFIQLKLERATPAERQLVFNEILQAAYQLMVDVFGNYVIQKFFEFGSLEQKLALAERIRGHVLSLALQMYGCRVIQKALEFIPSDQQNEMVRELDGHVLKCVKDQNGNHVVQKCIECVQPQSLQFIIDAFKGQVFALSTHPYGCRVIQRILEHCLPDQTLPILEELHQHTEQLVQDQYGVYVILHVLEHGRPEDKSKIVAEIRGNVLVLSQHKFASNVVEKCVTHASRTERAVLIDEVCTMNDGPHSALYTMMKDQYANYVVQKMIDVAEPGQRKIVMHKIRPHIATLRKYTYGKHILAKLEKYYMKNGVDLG
# Procedure, shortened: as §1
# PUM1 PUF domain R3-CFD = PUM1 PUF domain R3-CFD (Homo sapiens, UniProt Q14671 828-1176, R936F;Q939D)
# Procedure, shortened: as §1
# PUM1 PUF domain R5-MRR = PUM1 PUF domain R5-MRR (Homo sapiens, UniProt Q14671 828-1176, C1007M;Q1011R)
# Procedure, shortened: as §1
# PUM1 PUF domain R3-EFL = PUM1 PUF domain R3-EFL (Homo sapiens, UniProt Q14671 828-1176, C935E;R936F;Q939L)
# Procedure, shortened: as §1
# PUM1 PUF domain R5-RAK = PUM1 PUF domain R5-RAK (Homo sapiens, UniProt Q14671 828-1176, C1007R;R1008A;Q1011K)
# Procedure, shortened: as §1
# PUM1 PUF domain R3-PWH = PUM1 PUF domain R3-PWH (Homo sapiens, UniProt Q14671 828-1176, C935P;R936W;Q939H)
# Procedure, shortened: as §1
# PUM1 PUF domain R3-RNE = PUM1 PUF domain R3-RNE (Homo sapiens, UniProt Q14671 828-1176, C935R;R936N;Q939E)
# Procedure, shortened: as §1
# PUM1 PUF domain R5-CQR = PUM1 PUF domain R5-CQR (Homo sapiens, UniProt Q14671 828-1176, R1008Q;Q1011R)
# Procedure, shortened: as §1
# PUM1 PUF domain R2-LFC = PUM1 PUF domain R2-LFC (Homo sapiens, UniProt Q14671 828-1176, N899L;Y900F;Q903C)
# Procedure, shortened: as §1
# PUM1 PUF domain R8-IFR = PUM1 PUF domain R8-IFR (Homo sapiens, UniProt Q14671 828-1176, N1122I;Y1123F;Q1126R)
# Procedure, shortened: as §1
# PUM1 PUF domain R6-NHR = target: T2, PUM1 PUF domain R6-NHR (Homo sapiens, UniProt Q14671 828-1176, Y1044H;Q1047R)
# T2 sequence: T1 sequence with V216N, Y217H, L220R
# Procedure, shortened: as §1
sequence,measurement,setting,value
GGCUAGAACUAGUGGAUCCCCCGGCGCCCGGCGGCUCGAGCCCGGGUAAGUGUAAAUCGUCUGCAUGCCGCCGGGCGCCAUGCCUGCAGGUCGACUCUAGAAAACAUG,binding signal,PUM1 PUF domain R1-QVR,3.01 log2 enrichment (interaction score)
same,binding signal,PUM1 PUF domain R1-NKR,3.94 log2 enrichment (interaction score)
same,binding signal,PUM1 PUF domain R1-YSR,4.84 log2 enrichment (interaction score)
GGCUAGAACUAGUGGAUCCCCCGGCGCCCGGCGGCUCGAGCCCGGGUAAGUGUAAAUUGUCUGCAUGCCGCCGGGCGCCAUGCCUGCAGGUCGACUCUAGAAAACAUG,binding signal,PUM1 PUF domain R1-QVR,1.47 log2 enrichment (interaction score)
same,binding signal,PUM1 PUF domain R1-YSR,5.97 log2 enrichment (interaction score)
GGCUAGAACUAGUGGAUCCCCCGGCGCCCGGCGGCUCGAGCCCGGGUAAGUGUAAGUAGUCUGCAUGCCGCCGGGCGCCAUGCCUGCAGGUCGACUCUAGAAAACAUG,binding signal,PUM1 PUF domain R3-FCS,5.25 log2 enrichment (interaction score)
same,binding signal,PUM1 PUF domain R3-IWS,6.08 log2 enrichment (interaction score)
GGCUAGAACUAGUGGAUCCCCCGGCGCCCGGCGGCUCGAGCCCGGGUAAGUGUAAAUAGUCUGCAUGCCGCCGGGCGCCAUGCCUGCAGGUCGACUCUAGAAAACAUG,binding signal,PUM1 PUF domain R5-RND,0.31 log2 enrichment (interaction score)
same,binding signal,PUM1 PUF domain R3-SRL,3.65 log2 enrichment (interaction score)
same,binding signal,PUM1 PUF domain R6-VYL,0.58 log2 enrichment (interaction score)
same,binding signal,PUM1 PUF domain R3-CFD,3.85 log2 enrichment (interaction score)
same,binding signal,PUM1 PUF domain R5-MRR,1.43 log2 enrichment (interaction score)
same,binding signal,PUM1 PUF domain R3-EFL,5.34 log2 enrichment (interaction score)
GGCUAGAACUAGUGGAUCCCCCGGCGCCCGGCGGCUCGAGCCCGGGUAAGUGUCAAUAGUCUGCAUGCCGCCGGGCGCCAUGCCUGCAGGUCGACUCUAGAAAACAUG,binding signal,PUM1 PUF domain R5-RND,5.27 log2 enrichment (interaction score)
same,binding signal,PUM1 PUF domain R5-RAK,3.03 log2 enrichment (interaction score)
same,binding signal,PUM1 PUF domain R5-MRR,4.14 log2 enrichment (interaction score)
GGCUAGAACUAGUGGAUCCCCCGGCGCCCGGCGGCUCGAGCCCGGGUAAGUGUAAAUGGUCUGCAUGCCGCCGGGCGCCAUGCCUGCAGGUCGACUCUAGAAAACAUG,binding signal,PUM1 PUF domain R1-NKR,1.8 log2 enrichment (interaction score)
GGCUAGAACUAGUGGAUCCCCCGGCGCCCGGCGGCUCGAGCCCGGGUAAGUGUAAUUAGUCUGCAUGCCGCCGGGCGCCAUGCCUGCAGGUCGACUCUAGAAAACAUG,binding signal,PUM1 PUF domain R3-SRL,1.51 log2 enrichment (interaction score)
same,binding signal,PUM1 PUF domain R3-PWH,4.06 log2 enrichment (interaction score)
same,binding signal,PUM1 PUF domain R3-RNE,2.81 log2 enrichment (interaction score)
same,binding signal,PUM1 PUF domain R3-EFL,2.29 log2 enrichment (interaction score)
GGCUAGAACUAGUGGAUCCCCCGGCGCCCGGCGGCUCGAGCCCGGGUAAGUGUUAAUAGUCUGCAUGCCGCCGGGCGCCAUGCCUGCAGGUCGACUCUAGAAAACAUG,binding signal,PUM1 PUF domain R5-RAK,3.4 log2 enrichment (interaction score)
same,binding signal,PUM1 PUF domain R5-CQR,3.55 log2 enrichment (interaction score)
GGCUAGAACUAGUGGAUCCCCCGGCGCCCGGCGGCUCGAGCCCGGGUAAGUGAAAAUAGUCUGCAUGCCGCCGGGCGCCAUGCCUGCAGGUCGACUCUAGAAAACAUG,binding signal,PUM1 PUF domain R6-VYL,6.07 log2 enrichment (interaction score)
GGCUAGAACUAGUGGAUCCCCCGGCGCCCGGCGGCUCGAGCCCGGGUAAGUGUGAAUAGUCUGCAUGCCGCCGGGCGCCAUGCCUGCAGGUCGACUCUAGAAAACAUG,binding signal,PUM1 PUF domain R5-CQR,0.8 log2 enrichment (interaction score)
GGCUAGAACUAGUGGAUCCCCCGGCGCCCGGCGGCUCGAGCCCGGGUAAGUGUAAAAAGUCUGCAUGCCGCCGGGCGCCAUGCCUGCAGGUCGACUCUAGAAAACAUG,binding signal,PUM1 PUF domain R2-LFC,3.16 log2 enrichment (interaction score)
GGCUAGAACUAGUGGAUCCCCCGGCGCCCGGCGGCUCGAGCCCGGGUAAGCGUAAAUAGUCUGCAUGCCGCCGGGCGCCAUGCCUGCAGGUCGACUCUAGAAAACAUG,binding signal,PUM1 PUF domain R8-IFR,4.56 log2 enrichment (interaction score)
GGCUAGAACUAGUGGAUCCCCCGGCGCCCGGCGGCUCGAGCCCGGGUAAGUGCAAAUAGUCUGCAUGCCGCCGGGCGCCAUGCCUGCAGGUCGACUCUAGAAAACAUG,binding signal,PUM1 PUF domain R6-NHR,5.94 log2 enrichment (interaction score)
